Activity calls are given as the source filed them. Unless noted, no rule for the calls is given here.
Tests used:
[1] = test system: Wnt5a (protein binding on small-molecule microarray); experiment: Wnt5a binders on small-molecule microarray, primary screen, biophysical, 635/667 nm fluorescence (AID 1142); details: 635 nm fluorescence, higher = more signal;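 also: fluorescence read at 667 nm with signal to noise per printed feature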
[2] = cell viability in Huh7 cells, primary screen, cytotoxicity control for HCV replication inhibitor project, CellTiter-Glo luminescence, basal, 48 h (AID 1143); details: Huh7 HCV replicon, higher = more signal, called active from +8 up or from −8 down;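 also: Huh7 hepatoma cells carrying a hepatitis C replication reporter with no stimulus; test concentration not given here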
[3] = P. aeruginosa biofilm formation inhibitors, primary screen, PAO1 strain, BacTiter-Glo luminescence, LB-PBS (AID 1144); details: 12 h, higher = more signal
[4] = CREB reporter modulators without forskolin, primary screen, cell-based, PC12, CRE-LacZ reporter, unstimulated (AID 1145); details: no forskolin, luminescence, 4.5 h, higher = more signal, called active from +8 up or from −8 down
[5] = CREB reporter modulators under forskolin, primary screen, cell-based, PC12, CRE-LacZ reporter, forskolin-stimulated (AID 1146); details: luminescence, 4.5 h, higher = more signal, called active from +8 up or from −8 down;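 also: PC12 cells with 6xCRE LacZ reporter stimulated by forskolin 10 µM; beta-galactosidase reporter signal reflecting CREB driven transcription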
[6] = target: Streptavidin (Streptomyces avidinii) (UniProt P22629); experiment: streptavidin binders on small-molecule microarray, primary screen, artefact control for SMM compound annotation, biophysical, 635/667 nm fluorescence (AID 1147); details: streptavidin binding, higher = more signal;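 also: signal reflects streptavidin binding to arrayed compounds as a control protein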
[7] = small-molecule binders of probe aInhba, primary screen, biochemical, small-molecule microarray, 635/667 nm fluorescence (AID 1148); details: higher = more signal;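 also: score merges 667nm spot fluorescence with signal-to-noise for antibody binding to printed compounds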
[8] = target: Torsin-1A (Homo sapiens) (UniProt O14656); experiment: torsin A binders from cell lysate, primary screen, small-molecule microarray, wild-type, 635/667 nm (AID 1149); details: COS7 hTOR1A-WT lysate, 635 nm fluorescence, higher = more signal
[9] = target: Torsin-1A (Homo sapiens) (UniProt O14656); experiment: small-molecule binders of mutant TOR1A in lysate, primary screen, cell lysate, small-molecule microarray, COS7 lysate, 635/667 nm fluorescence (AID 1150); details: COS7 hTOR1A mutant lysate, 635 nm fluorescence, higher = more signal;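 also: score pools 667 nm emission and signal to noise measuring lysate protein binding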
[10] = test system: Sonic hedgehog protein (Shh); experiment: small-molecule binders of Shh protein, primary screen, biochemical, small-molecule microarray, 635/667 nm fluorescence (AID 1151); details: small-molecule microarray binding, 635 nm fluorescence; higher = more signal;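 also: Shh protein binding to compounds spotted on small-molecule microarray slides; score combines spot fluorescence intensity with signal-to-noise across triplicate slides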

Chain of Streptavidin (Streptomyces avidinii) (P22629 whole entry, looked up): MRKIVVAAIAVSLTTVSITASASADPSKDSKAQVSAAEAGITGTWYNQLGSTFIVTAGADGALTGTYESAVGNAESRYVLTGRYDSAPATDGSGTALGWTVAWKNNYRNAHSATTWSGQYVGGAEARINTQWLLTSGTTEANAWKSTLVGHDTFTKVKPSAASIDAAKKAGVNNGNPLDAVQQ
Chain of Torsin-1A (Homo sapiens) (O14656 whole entry, looked up): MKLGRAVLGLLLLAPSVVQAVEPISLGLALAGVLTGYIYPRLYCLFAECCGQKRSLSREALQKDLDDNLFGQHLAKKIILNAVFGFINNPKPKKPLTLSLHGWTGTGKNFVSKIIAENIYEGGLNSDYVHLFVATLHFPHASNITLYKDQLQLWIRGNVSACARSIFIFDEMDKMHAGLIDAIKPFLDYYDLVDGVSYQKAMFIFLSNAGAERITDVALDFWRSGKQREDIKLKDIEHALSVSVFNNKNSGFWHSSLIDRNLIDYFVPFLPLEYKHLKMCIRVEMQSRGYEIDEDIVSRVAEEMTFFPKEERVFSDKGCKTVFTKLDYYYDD

SMILES	composite z-score [1]	z-score [2]	z-score [3]	z-score [4]	z-score [5]	composite z-score [6]	composite z-score [7]	composite z-score [8]	composite z-score [9]	composite z-score [10]
COc1ccc(CCNC(=O)[C@@H]2c3ccccc3C(=O)N(Cc3cc(F)cc(C(F)(F)F)c3)[C@H]2c2ccc(CO)cc2)cc1	0.0093	-0.489 (inactive)	0.869 (inactive)	0.585 (inactive)	-1.11 (inactive)	0.234	0.396	0.642	0.478	0.618
Cc1ccc(S(=O)(=O)N2[C@@H](c3ccccc3)C(C(=O)O)=C[C@H]2C(C)(C)C)cc1	0.211	-1.23 (inactive)	0.137 (inactive)	0.238 (inactive)	0.926 (inactive)	1.52	0.209	0.391	0.985	0.719
C=C[C@@H](CO)NS(=O)(=O)c1ccc(Br)cc1	0.236	-2.14 (inactive)	-1.74 (inactive)	1.54 (inactive)	-0.52 (inactive)	-0.232	-0.154	-0.0176	-0.354	-0.317
COC(=O)[C@@]1(Cc2ccccc2)[C@H]2c3cc(C(=O)N(C)C)n(Cc4ccc(Cl)c(C(F)(F)F)c4)c3C[C@H]2CN1C(=O)c1ccccc1	0.498	-3.79 (inactive)	0.821 (inactive)	0.583 (inactive)	-0.244 (inactive)	1.56	0.63	-0.172	0.0947	1.31
CC(C)N1C(=O)[C@@]2(Cc3ccccc31)c1ccccc1C(=O)N(Cc1ccccc1)[C@H]2c1ccc(CO)cc1	0.164	0.629 (inactive)	0.0609 (inactive)	-0.114 (inactive)	0.467 (inactive)	-0.439	-0.119	0.291	-0.182	0.462
CO[C@H]1O[C@H](CO)[C@@H](OC(=O)Nc2cccc(F)c2)[C@H](OC(=O)c2cc3ccccc3[nH]2)[C@H]1OC(=O)c1cc2ccccc2[nH]1	-0.363	-3.31 (inactive)	-1.02 (inactive)	1.03 (inactive)	-0.679 (inactive)	-0.256	-0.128	-0.536	-0.18	-0.111
CCCCC=C[C@@H](NC(=O)C(C)(C)C)c1ccccc1	0.5	-2.89 (inactive)	0.124 (inactive)	-0.185 (inactive)	1.67 (inactive)	0.761	0.353	0.226	0.487	-0.0371
COC(=O)C(CC#Cc1ccc2c(c1)[C@]1(C(=O)N2)[C@H](C(=O)N2CCN(c3ncccn3)CC2)[C@H]2C(=O)O[C@H](c3ccccc3)[C@H](c3ccccc3)N2[C@@H]1c1ccc(O)cc1)C(=O)OC	0.923	-3.7 (inactive)	-0.58 (inactive)	-0.0515 (inactive)	0.0989 (inactive)	2.27	1.39	0.662	1.12	1.04
CCCCN1CC=CC23O[C@@H]4/C=C\CCC(C)OC(=O)C4[C@H]2C(=O)N(CCO)[C@@H]3C1=O (stereo not given in full)	-0.122	-1.08 (inactive)	-1.31 (inactive)	-0.627 (inactive)	-0.0432 (inactive)	-1.52	-0.0494	2.84	2.94	-0.0956
C=C(C)C1CN([C@H](CO)c2ccccc2)C(=O)/C1=C\c1ccccc1 (stereo not given in full)	-0.0623	-4.75 (inactive)	1.3 (inactive)	2.04 (inactive)	-0.391 (inactive)	-0.0971	-0.0719	0.0321	0.343	0.633
C=C(C(=O)CC[C@@H](OC(=O)c1cccnc1)c1cccc(OCCO)c1)C(C)C	0.222	-2.97 (inactive)	-0.372 (inactive)	1.67 (inactive)	-1.24 (inactive)	-0.0835	-0.0736	-0.0348	-0.234	1.72
COC(=O)C1(CC(C)C)C=C2C(=C(C)C(=O)C2C)CN1 (stereo not given)	0.392	-0.109 (inactive)	0.142 (inactive)	0.0041 (inactive)	2.32 (inactive)	0.351	1.17	0.0384	0.276	-0.645
CCCC[C@@H](O)C1=C(C)Cn2c(=O)n(-c3ccccc3)c(=O)n2[C@H]1CO	0.0027	-1.07 (inactive)	-0.275 (inactive)	1.77 (inactive)	-0.844 (inactive)	-0.463	-0.251	0.0705	0.141	0.317
CC(=O)NCCCC[C@@H]1NC(=O)[C@H]2C[C@@H](C(=O)NCCCCCN)[C@@H](c3ccc(O)cc3)N2C1=O	0.0662	0.0104 (inactive)	0.447 (inactive)	-0.0038 (inactive)	0.126 (inactive)	0.947	-0.0658	0.274	0.568	1.01
Cc1ccc(S[C@]2(C(=O)NCC(C)C)CC(=O)N(C(C)C)[C@@H]2c2ccc(CO)cc2I)cc1	0.241	-1.44 (inactive)	0.502 (inactive)	0.0909 (inactive)	0.205 (inactive)	-0.807	-0.173	-0.782	-0.607	-1.07
COC(=O)[C@@]1(Cc2ccc(F)cc2)[C@H]2c3cc(C(=O)N(C)C)n(Cc4ccc(C(F)(F)F)nc4)c3C[C@H]2CN1C(=O)c1ccccc1	0.381	-3.01 (inactive)	0.857 (inactive)	1.91 (inactive)	1.13 (inactive)	1.55	0.36	0.516	0.717	0.521
CC[C@H]1C2=C3C(CC[C@H]4C(OCc5ccc(F)cc5C(F)(F)F)OC[C@](C)([C@@H]34)N(C(=O)OC(C)(C)C)C2)C(COC(C)=O)C1COC(C)=O (stereo not given in full)	0.374	-1.35 (inactive)	0.729 (inactive)	0.204 (inactive)	1.3 (inactive)	1.3	0.214	0.129	0.168	-1.2
COc1ccc([Si](C)(C)[C@H]2[C@H](CCO)O[C@@]3(C(=O)N(Cc4ccccc4)c4ccc(NC(=O)[C@H](C)O)cc43)[C@@H]2C)cc1	0.571	-7.85 (inactive)	-1.29 (inactive)	20.8 (active)	1.12 (inactive)	0.0684	0.0659	0.569	0.437	1.33
CC(C)(C)OC(=O)CC[C@@]1(C(N)=O)N=C(c2ccc(OCCCO)cc2)O[C@@H]1c1ccccc1CN=[N+]=[N-]	1.07	-0.57 (inactive)	0.938 (inactive)	0.171 (inactive)	0.638 (inactive)	-0.0644	0.278	0.612	1.08	-0.425
COc1cc2c(cc1OC)CN(C(=O)[C@@H]1[C@H]3C(=O)O[C@H](c4ccccc4)[C@H](c4ccccc4)N3[C@H](c3ccc(O)cc3)[C@@]13C(=O)Nc1ccc(C#CC4=CCCCC4)cc13)CC2	0.236	-1.56 (inactive)	-0.376 (inactive)	-0.375 (inactive)	-0.493 (inactive)	1.03	0.271	0.335	0.794	1.07
COc1ccc([Si](C)(C)[C@H]2[C@H](CC(=O)N(CCO)Cc3ccccc3)O[C@@]3(C(=O)N(Cc4cccc(N5CCCCC5=O)c4)c4ccccc43)[C@@H]2C)cc1	0.0763	-4.74 (inactive)	-0.937 (inactive)	3.13 (inactive)	-1.32 (inactive)	0.0037	-0.0719	0.444	0.793	2.13
C=CC[C@]1(C(N)=O)N=C(c2ccc(OCCCO)cc2)O[C@H]1c1ccccc1N=[N+]=[N-]	0.423	-1.05 (inactive)	0.348 (inactive)	0.432 (inactive)	-1.81 (inactive)	0.489	0.0857	0.534	1.62	0.0211
C=C(CCCC)C(=O)CC[C@H](OC(=O)c1ccccc1-c1ccccc1C(=O)O)c1cccc(OCCO)c1	-0.151	-0.548 (inactive)	-0.77 (inactive)	0.434 (inactive)	5.04 (inactive)	-0.352	-0.179	0.259	0.114	0.847
C=C[C@H](C)[C@@H](OC(=O)Nc1ccc(SC)cc1)c1ccc(OCCO)cc1	0.179	-2.91 (inactive)	-0.567 (inactive)	6.08 (inactive)	-0.24 (inactive)	-0.363	0.36	-0.0803	0.278	1.98
Cc1ccc(N2C(=O)c3ccccc3[C@@H](C(=O)NCCN3CCOCC3)[C@@H]2c2ccc(CO)cc2)nc1	-0.275	0.209 (inactive)	-0.479 (inactive)	0.145 (inactive)	-0.479 (inactive)	-1.42	0.0051	-2.75	-1.65	0.179
C=C(COC)/C(=C/C[C@@H](OC(C)=O)c1cccc(OCCO)c1)c1cnc2ccccc2c1	0.603	-2.14 (inactive)	0.0432 (inactive)	2.53 (inactive)	-0.444 (inactive)	0.897	-0.0131	0.14	0.499	1.83
COC(=O)[C@@]1(Cc2ccc(F)cc2)[C@H]2c3cc(C(=O)N4CCCC4)n(C[C@H](O)CO)c3C[C@H]2CN1C(=O)c1ccccc1	0.943	0.0849 (inactive)	0.339 (inactive)	0.0075 (inactive)	-0.101 (inactive)	1.12	0.674	0.0277	0.332	-0.545
COC(=O)[C@H]1N=C(c2ccc(OCCCO)cc2)O[C@H]1c1ccccc1N=[N+]=[N-]	0.563	-2.38 (inactive)	-0.17 (inactive)	1.18 (inactive)	0.226 (inactive)	0.489	0.317	0.698	0.175	-0.207
COc1ccc(C(O)C2C=CC3C(=O)N(c4ccccc4)C(=O)C3N2Nc2ccccc2F)c2ccccc12 (stereo not given)	0.936	-0.225 (inactive)	-1.21 (inactive)	0.629 (inactive)	-0.813 (inactive)	2.38	1.11	0.163	0.273	0.824
